An excerpt weighted towards active compounds, which were near 6.8% of everything screened.
Abs 340nm: compounds absorbing at 340 nm. 65,000 tested, under 10 active. fold change at 10 µM. AID 708. compound absorbance at 340 nm, fold over control;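 active means at 10 µM dose, initial 340 nm absorbance at least 2 fold that of control wells; inactive means change under 2 fold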;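 further: initial absorbance extrapolated from kinetic A340 decline of NADH oxidation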
Spn MK inh: S. pneumoniae mevalonate kinase inhibition | purified MK, PK/LDH-coupled NADH absorbance 340 nm | inhibition, % at 10 µM | 65,000 compounds, 0.48% hits | AID 555;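 active means ranked among the strongest by inhibition in the single 10 µM screen, a fixed top-ranked set picked for dose follow-up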
Spn PMK inh: blocks S. pneumoniae phosphomevalonate kinase; purified PMK, PK/LDH-coupled NADH absorbance 340 nm; inhibition, % at 10 µM; 65,000 compounds, 0.49% hits; AID 539;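 active means top-ranked compounds by inhibition in the single 10 µM screen, taking a fixed number of the strongest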;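 further: 0% = full reaction with DMSO carrier and 100% = background rate without enzyme reaction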
Spn DPM-DC inh: inhibitors of Streptococcus pneumoniae diphosphomevalonate decarboxylase; calls only at 10 µM; 65,000 compounds, 0.49% hits; purified DPM-DC, PK/LDH coupled NADH fluorescence;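 active means the 320 compounds with the highest percent inhibition in the single-dose primary screen, excluding strongly autofluorescent ones, cut at about 32% in these data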;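 further: kinetic rate of NADH fluorescence loss reporting ADP formed by the decarboxylase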
Autofluor 339: intrinsic fluorescence of library compounds, ex339/em460 – biochemical, MLSMR library, data from DPM-DC assay, artefact control, profiling panel; compound autofluorescence, ex339/em460 nm, NADH buffer; hits give high values; 1 = no-compound wells, NADH background; fluorescence fold increase at 10 µM; 65,000 compounds, 5.5% hits; AID 709;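 active means at 10 µM, mean starting fluorescence two-fold or more over control wells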;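 further: signal is the first read of a kinetic run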
NADH coupling: inhibition of NAD/NADH coupling enzymes, library profiling; coupled PK/LDH NADH assays, four targets; IC50, µM (series often up to 10 µM), without a hit: at the highest dose inhibition; 65,000 compounds, 0.02% hits; AID 774;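 active means single-dose screening hits from any of four coupled enzyme assays that gave an IC50 when retested across doses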;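 further: the DPM-DC format reads NADH fluorescence rather than 340 nm absorbance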
* marks the source's active call; other numbers are inactive results; i = inactive; . = no result given.

SMILES | Abs 340nm | Spn MK inh | Spn PMK inh | Spn DPM-DC inh | Autofluor 339 | NADH coupling
Cc1cccn2c(=O)c3cc(C#N)c(=NC(=O)c4ccncc4)n(Cc4ccco4)c3nc12 | 1 | 11 | 13 | . | 2.7* | 3%
N#CC1=C(N)N(c2ccc(Br)cc2)C2=C(C(=O)CCC2)C1c1cccnc1 (centres undefined) | 1 | 7 | 8 | i | 1.1 | 5%
CCOC(=O)c1[nH]c2ccc(OCC)cc2c1NC(=O)CN1CCN(c2ccccc2)CC1 | 1.1 | 2 | 8 | i | 3.2* | 3%
CCOCCCNC(=O)c1cc2c(=O)n3cccc(C)c3nc2n1C | 1.1 | 0 | 2 | . | 2.1* | 1%
CCOC(=O)N1CCC(NC(=O)c2cnn3c(C(F)(F)F)cc(-c4cccc(OC)c4)nc23)CC1 | 1.1 | 12 | 3 | . | 3.8* | 8%
CCCOc1ccccc1C1NC(=O)NC(C)=C1C(=O)OCCOCC (centres undefined) | 0.99 | 2 | 3 | i | 1.1 | 2%
COc1ccc2nc(NC(=O)C3CCCN(S(=O)(=O)c4cccc5nonc45)C3)sc2c1 (centres undefined) | 1 | 70* | 15 | i | 1 | 28%
CCOC(=O)CNC(=O)Nc1nnc(-c2ccc(OCC)cc2)o1 | 1 | 4 | 28* | i | 1.5 | 7%
Cc1cccc(-n2c(SCC(=O)NCc3ccco3)nnc2-c2ccco2)c1 | 0.99 | 0 | 15 | i | 1.1 | 6%
N=c1c(S(=O)(=O)c2ccccc2)cc2c(=O)n3ccccc3nc2n1Cc1ccco1 | 1 | 7 | 19 | . | 4* | 13%
CC(C)C(O)P(=O)(OCc1ccccc1)c1ccc(N(C)C)cc1 (centres undefined) | 1 | 7 | 18 | i | 1.1 | 10%
COc1ccccc1N1CCN(c2cc(N3CCCC3)nc(C)n2)CC1 | 1 | 2 | 4 | i | 1.2 | 2%
CN1CCN(CCCNC(=O)c2cc3c(-c4ccc(Cl)cc4)nn(C)c3s2)CC1 | 1.1 | 3 | 2 | . | 2.1* | 3%
CCOCCCNC(=O)C(NC(=O)C1CCC(=O)N1)c1ccc(C)cc1 (centres undefined) | 1 | 7 | 6 | i | 1.1 | 4%
CN(C(=O)c1ccccn1)c1nnc(-c2ccncc2)s1 | 0.98 | 11 | 9 | . | 2.3* | 4%
O=C(CSc1nc2ccccc2n1-c1ccccc1)NCC1CCCO1 (centres undefined) | 1.1 | 7 | 3 | i | 1.1 | 7%
Cc1cc2nc(-c3ccc(SCC(=O)N4CCN(C(=O)c5ccco5)CC4)nc3)[nH]c2cc1C | 1.3 | 11 | 7 | . | 4.4* | 9%
CCN1CCCC1CNC(=O)c1nn(-c2ccc(C)cc2)c(=O)c2c1c1ccccc1n2C (centres undefined) | 1 | 2 | 7 | i | 2.7* | 8%
Nc1ccc2oc3ncccc3c(=O)c2c1 | 1 | 0 | 2 | i | 1.1 | 1%
CCn1c(=O)c(-[n+]2ccccc2)c(O)c2ccccc21 | 1 | 12 | 14 | i | 1.1 | 9%
COC(=O)c1sc(=S)sc1C(=O)OC | 1.1 | 0 | 11 | i | 1.1 | 4%
Cc1cc(=O)oc2cc(OCC(O)CN3CCN(c4ccccc4)CC3)ccc12 (centres undefined) | 1.1 | 0 | 5 | i | 3.4* | 8%
CS(=O)(=O)N(CC(=O)N1CCN(c2ccccc2)CC1)C1CCCCC1 | 1.1 | 15 | 36* | i | 1.1 | 18%
Cn1cnnc1SCC(=O)n1c2ccccc2c2ccccc21 | 1 | 67* | 42* | i | 1.1 | 36%
CCOc1cccc(C(=O)Nc2cccc(-c3nnc(-c4ccc(C)cc4)o3)c2)c1 | 1.4 | 0 | 1 | . | 3.6* | 1%
SMILES | Abs 340nm | Spn MK inh | Spn PMK inh | Spn DPM-DC inh | Autofluor 339 | NADH coupling
O=C(OCC(=O)N1CCN(C(=O)c2ccco2)CC1)c1cc(-c2ccc(F)cc2)nc2ccccc12 | 1.1 | 6 | 16 | . | 2.1* | 11%
Brc1c(CSc2nncn2-c2ccccc2)nc2ncccn12 | 1.1 | 0 | 0 | . | 4* | 0%
CCOC(=O)c1cnc2c(-c3ccccc3)c(C)nn2c1N | 1.1 | 4 | 18 | i | 1.8 | 15%
CC(C)Sc1nc(-c2cccs2)nc2c1c(=O)n(C)c(=O)n2C | 1.1 | 8 | 14 | i | 1.4 | 9%
COc1cccc(/C(O)=C2/C(=O)C(=O)N(CCCN(C)C)C2c2cccc(Cl)c2)c1 (centres undefined) | 1 | 6 | 14 | i | 1.1 | 7%
Cn1c(=O)c2c(nc(CN3CCN(C(=O)c4ccco4)CC3)n2Cc2ccccc2F)n(C)c1=O | 1 | 6 | 17 | i | 1.1 | 9%
O=C1CCCC2=C1C(c1ccncc1)c1c(nc(SCc3ccccc3Cl)[nH]c1=O)N2 (centres undefined) | 1 | 9 | 6 | i | 2.1* | 11%

Source: PubChem
